Experiment [1] is described as follows: qHTS profiling for inhibitors of Plasmodium falciparum proliferation (AID 504749).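 For activity, negative = inhibition: 0% = DMSO vehicle and full inhibition = artemisinin control.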 Note: nearly all actives have a fitted effect of over 60% in size. Note: potency is the fitted concentration of half-maximal effect. The note with it: P. falciparum in erythrocytes, SYBR Green DNA, 72 h. The method in brief: (§1)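 Parasite proliferation within erythrocytes, 72 h exposure. Endpoint: SYBR Green I fluorescence after overnight lysis at room temperature. Controls: 0.29 uM artemisinin, DMSO.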
Background: qHTS replaces the single test concentration by a dilution series.

The subject of a further experiment is 3D7. The description is as above. Conditions: P. falciparum in erythrocytes, SYBR Green DNA, 72 h; series mostly up to 28.7 µM. In short, it runs like this: as §1
Another experiment relates to 7G8. The experiment is described as above. Conditions: P. falciparum in erythrocytes, SYBR Green DNA, 72 h; series mostly up to 28.7 µM. In short, it runs like this: as §1
A further experiment concerns AA1029. The experiment is described as above. Conditions: P. falciparum in erythrocytes, SYBR Green DNA, 72 h; series mostly up to 28.7 µM. The method in brief:
as §1

The subject of another experiment is AS120. Described as above. Conditions: P. falciparum in erythrocytes, SYBR Green DNA, 72 h; series mostly up to 28.7 µM. In short, it runs like this:
as §1

The next experiment concerns ATS189. Described as above. Conditions: P. falciparum in erythrocytes, SYBR Green DNA, 72 h; series mostly up to 28.7 µM. In short, it runs like this: as §1
For a further experiment, the system named is ATS95. The description is as above. Conditions: P. falciparum in erythrocytes, SYBR Green DNA, 72 h; series mostly up to 28.7 µM. In short, it runs like this: as §1
In a further experiment the test system is C2A. Described as above. The note with it: P. falciparum in erythrocytes, SYBR Green DNA, 72 h; series mostly up to 28.7 µM. The method in brief:
as §1

The subject of a further experiment is CP185. Described as above. The note with it: P. falciparum in erythrocytes, SYBR Green DNA, 72 h; series mostly up to 28.7 µM. The method in brief:
as §1

A further experiment concerns CP191. Described as above. Conditions: P. falciparum in erythrocytes, SYBR Green DNA, 72 h; series mostly up to 28.7 µM. In short, it runs like this: as §1
For the next experiment, the system named is CP192. The experiment is described as above. The note with it: P. falciparum in erythrocytes, SYBR Green DNA, 72 h; series mostly up to 28.7 µM. In short, it runs like this:
as §1

In a further experiment the test system is CP194. The description is as above. The note with it: P. falciparum in erythrocytes, SYBR Green DNA, 72 h; series mostly up to 28.7 µM. The method in brief:
as §1

In the next experiment the test system is CP201. The experiment is described as above. Conditions: P. falciparum in erythrocytes, SYBR Green DNA, 72 h; series mostly up to 28.7 µM. In short, it runs like this: as §1
A further experiment relates to CP211. The experiment is described as above. The note with it: P. falciparum in erythrocytes, SYBR Green DNA, 72 h; series mostly up to 28.7 µM. The method in brief: as §1
The next experiment has as its system CP215. The description is as above. The note with it: P. falciparum in erythrocytes, SYBR Green DNA, 72 h; series mostly up to 28.7 µM. The method in brief:
as §1

The next experiment has as its system CP217. The description is as above. The note with it: P. falciparum in erythrocytes, SYBR Green DNA, 72 h; series mostly up to 28.7 µM. In short, it runs like this:
as §1

A further experiment concerns CP237. Described as above. Conditions: P. falciparum in erythrocytes, SYBR Green DNA, 72 h; series mostly up to 28.7 µM. In short, it runs like this: as §1
The nature of experiment [2]: qHTS drug screen for cell cycle checkpoint inhibitors in PARPi-resistant BRCA-mutant ovarian cancer cell lines. (AID 1963452; calls by dose curve). Conditions: PEO1/OlaR viability, CellTiter-Glo luminescence, 96 h, stronger effect = lower value. In short, it runs like this: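 PEO1, PEO4 and PEO1/OlaR ovarian cancer cells, 600 per well, exposed 96 h at 37C to a dilution series. Viability read by CellTiter-Glo luminescence, normalized to DMSO and empty wells; activity summarized as Z-AUC.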

Experiment [3] is described as follows: qHTS for identification of novel therapeutic agents for treatment of microphthalmiaassociated transcription factor (MiT) renal cell carcinoma (RCC) (AID 1963991; calls by dose curve; note: potency is the fitted concentration of half-maximal effect). Conditions: CellTiter-Glo, 48 h; for Potency: active = Z-AUC below -0.8 in all three lines; for z-score: stronger effect = lower value. The method in brief:
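Three TFE3-fusion RCC cell lines (UOK109, UOK124, UOK145), 500 cells/well, were exposed to the 1912-compound MIPE 4.0 library for 48 hours at 37 C. Viability was read by CellTiter-Glo luminescence, normalised to DMSO (100%) and empty wells (0%), with 11-concentration curve fits.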

The mark [4] stands for this setting: measured here: PEO1 parental Z-AUC.
Where [5] appears, read: at 12.8 µM (top of the series), parasite line B.
The mark [6] stands for this setting: TFE3-RCC UOK109 viability, measured here: UOK109 Z-AUC.
The mark [7] stands for this setting: TFE3-RCC viability, measured here: UOK124 Z-AUC.
The mark [8] stands for this setting: TFE3-RCC viability, measured here: UOK145 Z-AUC.
Where [9] appears, read: at 12.8 µM (top of the series), parasite line A.

Inconclusive results are not listed. Active and inactive are the calls of the source. Unless noted, calls come from the whole dose curve; as a rule, active = well fitted inhibition curve with a large enough effect; inconclusive = small, poorly fitted or top-dose-only effect; inactive = flat fitted curve, though single readings scatter.

Consider seven compounds from PubChem BioAssay (NCATS).

Take `N=c1nc(N2CCCCC2)cc(N)n1O`: the activity, negative = inhibition was 6.18% (inactive) in experiment [1] (at 28.7 µM (top of the series), parasite line A) and 18.3% (inactive) in experiment [1] (at 28.7 µM (top of the series), parasite line B). Moreover, the Potency result in the experiment with 3D7, in the experiment with 7G8, in the experiment with AA1029, with AS120, with ATS189 and in the experiment with ATS95 was “inactive” in each case. The Potency result in the experiment with C2A, with CP185, in the experiment with CP191, in the experiment on CP192, in the experiment with CP194 and in the experiment on CP211 was “inactive” throughout. Further, the Potency entry in the experiment with CP215, in the experiment with CP217 and with CP237 was “inactive” throughout. In addition, the result in the experiment with CP201 was inactive.
Turning to `Nc1nc2ccc(OC(F)(F)F)cc2s1`, the Potency entry in the experiment on 3D7, in the experiment with 7G8, in the experiment with AA1029, in the experiment with AS120, in the experiment with ATS95 and in the experiment on C2A was “inactive” throughout. Besides, the Potency entry in the experiment with CP185, in the experiment with CP192, in the experiment with CP194, in the experiment with CP211, in the experiment on CP215 and with CP217 was “inactive” throughout. For the same compound, the Potency entry in the experiment with CP237 was “inactive”. Further, the outcome in the experiment on CP201 was inactive.
Consider `NNCCc1ccccc1`, for which the Z-AUC is 0.52 (inactive) in [2], 0.364 in experiment [2] (setting [4]) and 0.249 in experiment [2] (measured here: PEO4 Z-AUC). Further, in experiment [1] (setting [5]), the activity, negative = inhibition was -6.84% (inactive). Besides, the Potency entry in the experiment with AA1029, in the experiment on ATS189, with ATS95, in the experiment with C2A, in the experiment on CP185 and in the experiment with CP191 was “inactive” in each case. Moreover, the Potency entry with CP192, in the experiment with CP194, with CP211, with CP215, in the experiment on CP217 and in the experiment with CP237 was “inactive” in each case. Also, the outcome in the experiment with CP201 was inactive.
Take `Cc1c(CN2CCN(C(=O)C(C)C)CC2)sc2c(N3CCOCC3)nc(-c3cnc(N)nc3)nc12`: in [3] (TFE3-RCC UOK109 viability), the Potency was 118 nM (active). For the same compound, the z-score in experiment [3] (setting [6]) was -1.83; in [3] (setting [7]) it was -1.54; in [3] (setting [8]), -2.67.
`Cc1oncc1C(=O)Nc1ccc(C(F)(F)F)cc1`: the Z-AUC in experiment [2] was 0.594 (inactive); in experiment [2] (setting [4]), 0.454; in experiment [2] (measured here: PEO4 Z-AUC), 0.504. In addition, the activity, negative = inhibition in [1] (setting [9]) was -4.31% (inactive); in [1] (setting [5]), 9.52% (inactive). For the same compound, the Potency entry with 3D7, with AA1029, with AS120, with ATS189, in the experiment with ATS95 and in the experiment with C2A was “inactive” in each case. For the same compound, the Potency entry in the experiment on CP185, in the experiment on CP192, in the experiment on CP194, with CP211, in the experiment on CP217 and in the experiment with CP237 was “inactive” in each case. For the same compound, the Potency with 7G8 was 3550 nM (active). The compound was called inactive with CP201.
On to `COc1ccc(-c2ccc3c(N4CCOC[C@H]4C)nc(N4CCOC[C@H]4C)nc3n2)cc1CO`, for which the Potency in [3] (TFE3-RCC UOK109 viability) is 93.5 nM (active). Further, the z-score is -1.8 in [3] (setting [6]), -2.87 in [3] (setting [7]) and -2.13 in [3] (setting [8]).
For `Nc1ccc(S(=O)(=O)Nc2ccnn2-c2ccccc2)cc1`, the z-score amounted to 2.1 in experiment [3] (setting [6]), 0.571 in experiment [3] (setting [7]) and 1.56 in experiment [3] (setting [8]). For the same compound, the activity, negative = inhibition was -1.36% (inactive) in [1] (setting [9]) and 3.8% (inactive) in experiment [1] (setting [5]). Besides, the Potency entry in the experiment with 3D7, with 7G8, in the experiment with AA1029, with AS120, with ATS189 and with ATS95 was “inactive” in each case. Also, the Potency result in the experiment on C2A, in the experiment with CP185, in the experiment on CP191, in the experiment with CP192, in the experiment with CP194 and in the experiment with CP211 was “inactive” throughout. In addition, the Potency result in the experiment with CP217 and in the experiment on CP237 was “inactive” each time. Besides, the outcome in the experiment on CP201 was inactive.
